# DAX1 inh-1 – DAX1 (NR0B1) inhibitors on StAR promoter, primary screen, cell-based, luminescence, SF-1 (NR5A1), full-length DAX-1; inhibition, % at 6.8 µM; 1.1% of 370,000 active; HEK293T StAR-luciferase reporter, SF-1/DAX-1 repression relief;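 active means inhibition above the mean over all tested compounds plus 3 SD, cut at about 3.6% in these data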;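 further: 0% = DAX-1 cells with DMSO and 100% = cells lacking DAX-1 with DMSO; higher inhibition means more luminescence from relief of DAX-1 repression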
# ssDAF-12 act – S. stercoralis DAF-12 nuclear receptor activators, primary screen, cell-based, luminescence, HEK293, GRIP1 co-expression, lit1-tk-luc | activation, % at 6.8 µM | 1% of 370,000 active | HEK293 ssDAF-12/GRIP1 lit1-tk-luc reporter; % of 3 µM dafachronic acid response | AID 652126, 2013 | Nuclear hormone receptor DAF-12 (Strongyloides stercoralis);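 active means activation above the mean over all tested compounds plus 3 SD, cut at about 0.9% in these data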;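 further: 0% = DMSO-only wells and 100% = 3 µM delta7-dafachronic acid wells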
# DAX1 inh-2 – DAX1 (NR0B1) inhibitors, primary screen, cell-based, HEK293, Gal4-DAX1, luciferase luminescence. Nuclear receptor subfamily 0 group B member 1 (Homo sapiens), P51843. inhibition, % at 6.75 µM. 0.99% of 340,000 active. HEK293 Gal4-DAX1 luciferase reporter;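 active means inhibition above the mean over all tested compounds plus 3 SD, cut at about 4.2% in these data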;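 further: 0% = DAX1-transfected cells with DMSO and 100% = empty-vector control cells with DMSO; inhibition shows as a rise in luminescence from relieved DAX1 repression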
# Target sequence (P51843 207-470 limits assumed): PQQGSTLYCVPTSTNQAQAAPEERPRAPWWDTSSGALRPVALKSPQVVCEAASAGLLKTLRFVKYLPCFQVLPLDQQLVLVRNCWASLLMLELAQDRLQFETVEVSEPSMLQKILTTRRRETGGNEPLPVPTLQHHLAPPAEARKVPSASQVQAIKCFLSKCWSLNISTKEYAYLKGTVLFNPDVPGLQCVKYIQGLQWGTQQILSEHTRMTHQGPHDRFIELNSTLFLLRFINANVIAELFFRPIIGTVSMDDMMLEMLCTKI
# SMARCA2 act – SMARCA2 (BRM) function activators, primary screen, cell-based, luminescence, high throughput. MG213 cells, MMTV-luciferase reporter, dexamethasone, overnight. activation, % at 9.1 µM. 1% of 370,000 active; in the data active means activation above about 7.8%;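 further: 0% = vehicle wells and 100% = reference activator wells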
# hgDAF-12 ag – H. glycines DAF-12 receptor agonists, primary screen, cell-based, luminescence, HEK293, GAL4 fusion, UAS-luciferase. Nuclear hormone receptor DAF-12 (Heterodera glycines), GAL4 fusion. AID 687014, 2013. HEK293 GAL4-hgDAF12 UAS-luciferase reporter, agonist luminescence; normalized to butyrate control. 1.8% of 370,000 active. activation, % at 6.8 µM;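 active means activation above a cutoff set at the mean of all screened compounds plus 3 SD, cut at about 10% in these data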;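 further: 0% = DMSO wells and 100% = sodium butyrate wells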
# hcDAF12 agonist – H. contortus DAF-12 nuclear receptor activators, primary screen, cell-based, luminescence, HEK293, lit1-tk-luc reporter; HEK293 hcDAF-12 lit1-tk-luc reporter; 0% DMSO, 100% Δ7-dafachronic acid; activation, % at 6.8 µM; 1.4% of 370,000 active; AID 652067, 2013;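 active means activation above the mean of all tested compounds plus 3 SD, cut at about 5.5% in these data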;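 further: 100% = response to 3 µM Δ7-dafachronic acid high control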
# DAX1 conf – DAX1 (NR0B1) inhibitors relieving SF-1 repression, confirmation, cell-based, luminescence, HEK293T, full-length DAX-1, SF-1 activated StAR promoter | shares compounds with DAX1 inh-1 | HEK293T StAR-promoter luciferase reporter, SF-1/DAX-1 repression | inhibition, % at 6.8 µM | 87% of 2,400 active | AID 652134, 2013;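 active means inhibition above the average of every tested compound plus 3 SD, cut at about 3.8% in these data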;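 further: 0% = DAX-1 cells with DMSO and 100% = no DAX-1 control cells with DMSO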
# SF1 mutant ctr – StAR reporter signal changes without DAX1, counter-screen for DAX1 inhibitor project, cell-based, luminescence, AF-2 mutant SF-1, transactivation; HEK293 StAR-luciferase, SF-1 AF2 mutant; inhibition, % at 6.8 µM; 78% of 2,400 active; AID 652136, 2013; shares compounds with DAX1 inh-1;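 active means inhibition above the mean of all tested compounds plus 3 SD, cut at about 3% in these data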;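 further: 0% = DAX-1 transfected cells with DMSO and 100% = cells without DAX-1 with DMSO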
# SMARCA2 conf – SMARCA2 (BRM) function activators, confirmation, cell-based, luminescence, triplicate. shares compounds with SMARCA2 act. MG213 cells, MMTV-luciferase with dexamethasone, overnight; MG213 cells expressing E1A, Rb sequestered; DMSO wells 0%, reference activator 100%. activation, % at 9.1 µM. 30% of 3,500 active;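 active means activation above its plate's cutoff, the mean activation of tested wells plus 3 SD, cut at about 7.9% in these data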
# VP16 Luc act – GAL4-VP16 luciferase reporter activation, counter-screen for SMARCA2 (BRM) activator project, cell-based, pG5luc, luminescence, high throughput; shares compounds with SMARCA2 act; AID 686939, 2013; activation, % at 9.1 µM; 41% of 3,500 active; HEK293 GAL4-VP16 pG5luc reporter; scaled: DMSO wells 0%, SAHA wells 100%;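 active means activation above the solvent-only control well mean plus 3 SD, averaged across control plates, cut at about 5.2% in these data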
# LXR ag – LXR agonists, Gal4 luciferase reporter, confirmation, counter-screen for hcDAF-12 agonist project, cell-based, luminescence, HEK293, H. contortus campaign; shares compounds with hcDAF12 agonist; HEK293 Gal4-LXR tk-luc reporter, 24 h; normalized: DMSO 0%, positive control 100%; 3,400 tested, under 10 active; activation, % at 6.8 µM; AID 743027, 2013;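 active means mean percent activation of the reporter above a cutoff set as the average over tested compounds plus their standard deviation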
# hcDAF12 conf – H. contortus DAF-12 receptor agonists, confirmation, cell-based, luminescence, HEK293, lit1-tk-luc, triplicate; shares compounds with hcDAF12 agonist; HEK293 hcDAF-12 lit1-tk-luc reporter; % of Δ7-dafachronic acid response; activation, % at 6.8 µM; 61% of 3,400 active;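 active means mean activation across triplicate tests above the threshold derived from the earlier primary screen, cut at about 5.5% in these data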;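 further: 0% = DMSO only wells and 100% = 3 µM Δ7-dafachronic acid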
# hgDAF12 ag – H. glycines DAF-12 receptor agonists, confirmation, cell-based, luminescence, HEK293, GAL4-LBD fusion. activation, % at 6.8 µM. 80% of 3,300 active. HEK293 GAL4-hgDAF12 luciferase reporter, agonist mode; percent of butyrate response. shares compounds with hgDAF-12 ag. AID 743050, 2013;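 active means mean activation over triplicate wells above the hit cutoff derived from the earlier primary screen, cut at about 11% in these data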;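 further: 0% = DMSO low control and 100% = 2 mM sodium butyrate high control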
# LXR ag 2 – LXR agonists, Gal4 luciferase reporter, confirmation, counter-screen for hgDAF-12 agonist project, cell-based, luminescence, HEK293, H. glycines campaign; 24 h; activation, % at 6.8 µM; 3,300 tested, under 10 active; shares compounds with hgDAF-12 ag;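 active means mean activation of the triplicate above a set limit carried over from the primary screen, none filed active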
# The depositor's hits bear a star; nt = no result given. Rows were chosen to be rich in hits. Some 4.8% of all compounds tested hit in one or more screens of this group.
SMILES,DAX1 inh-1,ssDAF-12 act,DAX1 inh-2,SMARCA2 act,hgDAF-12 ag,hcDAF12 agonist,DAX1 conf,SF1 mutant ctr,LXR ag,hcDAF12 conf,hgDAF12 ag,LXR ag 2,others
O=C(C1CC1)N1N=C(c2ccc(F)cc2)CC1(O)C(F)(F)F (stereo unspecified),0,-1,1,0,-1,-2,nt,nt,nt,nt,nt,nt,
CCN(CC)c1ccc(N=Nc2nn(C)c(C)c2[N+](=O)[O-])cc1,4.7*,1.2*,0,4,16*,4,14*,5.2*,nt,nt,15*,1,
CC(C)Cc1ccc(/C=C/C(=O)N2CCOCC2)cc1,6.0*,1.4*,3,2,16*,4,9.5*,5.2*,nt,nt,12*,1,
O=C(COC(=O)/C=C/c1cccc([N+](=O)[O-])c1)NCc1ccco1,0,-1,1,-2,0,-2,nt,nt,nt,nt,nt,nt,
CC(=O)Nc1ccc(C(=O)Nc2ccc3c(c2)OCO3)cc1,1,-1,2,-1,6,0,nt,nt,nt,nt,nt,nt,
O=C(O)CC/C(=N/NC(=O)c1cccs1)c1ccccc1,5.8*,1,3,9.2*,14*,9.6*,3.8*,3.3*,0,2,11*,0,SMARCA2 conf=4;VP16 Luc act=2
O=C(Nc1ccc(F)cc1)C(c1ccncc1)N1CCN(c2cccc(C(F)(F)F)n2)CC1 (stereo unspecified),-1,0,nt,-4,0,-2,nt,nt,nt,nt,nt,nt,
CCSc1nc(-c2ccccc2)c(C#N)c(=O)[nH]1,1,-1,-1,-1,0,-1,nt,nt,nt,nt,nt,nt,
COc1cccc(/C=C/C(=O)Nc2ccc3c(c2)OCCO3)c1OC,10*,1,-2,5,19*,7.7*,11*,5.3*,2,5.9*,17*,1,
CSc1ccc(/C=C/C(=O)Nc2ccccc2)cc1,14*,1,-3,-1,14*,11*,6.8*,4.3*,2,7.4*,16*,1,
COc1ccc2c(c1OC)C(=O)N(c1cccc(C(F)(F)F)c1)C2,5.1*,0,2,8.5*,19*,5.7*,13*,4.4*,nt,nt,15*,0,SMARCA2 conf=5;VP16 Luc act=8.9*
Fc1ccccc1CSc1ncnc2c1ncn2C1CCCCO1 (stereo unspecified),6.1*,0,1,2,14*,5,8.6*,5.0*,nt,nt,13*,1,
CC(C)=C1C2C=CC1C(C(=O)Nc1cccc(C)c1)C2C(=O)O (stereo unspecified),1,0,0,6,-1,5,nt,nt,nt,nt,nt,nt,
O=C(CSCc1nc2ccccc2[nH]1)Nc1ccccc1,0,-1,1,-4,0,0,nt,nt,nt,nt,nt,nt,
CNC(=S)Nc1ccc(-c2nc3ccc(C)cc3s2)cc1,5.9*,1.8*,1,5,18*,7.3*,12*,6.2*,2,8.9*,24*,1,
CCCc1ccc(OC(=O)c2ccc(O)cc2Cl)cc1,5.3*,1,2,2,16*,8.4*,14*,6.0*,2,8.1*,2,1,
CCOC(=O)c1sc(=NC(=O)/C=C/c2ccccc2)n(C)c1C,0,-1,0,1,3,0,nt,nt,nt,nt,nt,nt,
COc1ccc(-c2cn3cc(C)ccc3n2)cc1Br,6.9*,1.2*,-2,5,20*,14*,19*,8.2*,1,6.5*,20*,1,
O=C(NCCc1ccccn1)c1ccc(OC(F)F)cc1,5.4*,-1,3,5,16*,4,9.3*,3.8*,nt,nt,15*,0,
CCC(=O)Nc1cccc(-c2ccc(N3CCCCC3)nn2)c1,15*,0,-1,6,14*,5.9*,10*,4.7*,nt,nt,15*,1,

# High-throughput results as filed in PubChem BioAssay.
